Test [1] in a line: NCI Yeast Anticancer Drug Screen. Data for the rad50 strain (AID 155).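 Note: 0% = growth of vehicle-only cultures of the same strain.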 Particulars: S. cerevisiae rad50 strain growth inhibition, hits give high values. Put shortly: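 Relative growth inhibition (compound vs vehicle) was measured in yeast with a defined repair-gene alteration.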
A short description of test [2]: NCI Yeast Anticancer Drug Screen. Data for the mec2-1 strain (AID 157). The settings on record: S. cerevisiae mec2-1 strain, hits give high values. Put shortly:
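Growth inhibition is read against vehicle-treated controls after compound exposure of the mec2-1 yeast strain, which is defective in DNA damage repair or cell cycle control.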

Test [3] can be described thus: NCI Yeast Anticancer Drug Screen. Data for the sgs1 mgt1 strain (AID 161).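 Note: 0% = growth of cultures given vehicle only.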 Particulars: S. cerevisiae sgs1 mgt1 strain, hits give high values. Put shortly: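 Percent growth inhibition was derived by comparing compound-exposed mutant yeast with vehicle-exposed cultures. The strain carries alterations in DNA damage repair.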
Test [4] in a line: NCI Yeast Anticancer Drug Screen. Data for the cln2 rad14 strain (AID 165).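 Note: 0% = growth equal to vehicle treated cultures.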 Particulars: S. cerevisiae cln2 rad14 strain, hits give high values. Put shortly: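 Growth inhibition, relative to vehicle-treated controls, is the read-out. The test organism is a yeast strain with defined genetic alterations, cln2 rad14.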
The nature of test [5]: NCI Yeast Anticancer Drug Screen. Data for the bub3 strain (AID 167). The settings on record: S. cerevisiae bub3 mutant strain, hits give high values. Put shortly:
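Screening used yeast with an engineered genetic alteration affecting cell cycle control. Compound-exposed cultures were compared with vehicle cultures, and reduced growth was taken as inhibition.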

Test [6] is described as follows: NCI Yeast Anticancer Drug Screen. Data for the mlh1 rad18 strain (AID 175). Particulars: S. cerevisiae mlh1 rad18 strain growth inhibition, hits give high values. Put shortly:
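Cells of a genetically altered yeast strain, deficient in DNA damage repair, were treated with compound. Their growth was then compared with that of vehicle-treated cultures to give inhibition.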

The mark [7] stands for this setting: at 5.0 µM (retest, dose inferred, filed as 0.5).
Setting [8] is: at 50.0 µM (retest, dose inferred, filed as 5.0).

The panel holds about 79,000 compounds, 15% with a hit somewhere; the sample as a whole holds those more often. Unmarked numbers belong to inactive results. Activity calls are given as the source filed them. Cut-off read from the data, not from the text of the source: active = growth inhibition above about 70%; inactive = the rest.

Turning to `Cc1cc(CCN)c(C)c2c1oc1ccccc12`, the growth inhibition was -9% in test [1] (setting [7]); 95% (active) in test [1] (setting [8]); 98.5% (active) in test [1] (at 50.0 µM); -7% in test [2] (setting [7]); 88% (active) in test [2] (setting [8]); 70.2% (active) in test [2] (at 50.0 µM). The growth inhibition in test [3] (setting [7]) is -7%; in test [3] (setting [8]) it was 99% (active); in test [3] (at 50.0 µM), 98.8% (active); in test [4] (setting [7]), -5%; in test [4] (setting [8]), 98% (active); in test [4] (at 50.0 µM) it was 62.8%. The growth inhibition in test [5] (setting [7]) was -22%; in test [5] (setting [8]) it was 96% (active); in test [5] (at 50.0 µM), 93% (active); in test [6] (setting [7]) it was -6%; in test [6] (setting [8]), 98% (active); in test [6] (at 50.0 µM), 98.6% (active).
With `c1ccc2c(c1)[O][Sn][O]2`, the growth inhibition in test [1] (setting [7]) is 0%; in test [1] (setting [8]), 6%; in test [1] (at 50.0 µM), 98.8% (active); in test [2] (setting [7]), 1%; in test [2] (setting [8]), 3%; in test [2] (at 50.0 µM) it was 99.2% (active). The growth inhibition in test [3] (setting [7]) is -1%; in test [3] (setting [8]), 1%; in test [3] (at 50.0 µM), 39.8%; in test [4] (setting [7]), 0%; in test [4] (setting [8]), -1%; in test [4] (at 50.0 µM), 98.8% (active). Besides, the growth inhibition in test [5] (setting [7]) was -1%; in test [5] (setting [8]) it was 2%; in test [5] (at 50.0 µM) it was 99.4% (active); in test [6] (setting [7]), 1%; in test [6] (setting [8]) it was 3%; in test [6] (at 50.0 µM) it was 99% (active).
For the compound `O=S(=O)(F)c1cc(Cl)c(O)cc1Cl`, the growth inhibition in test [1] (setting [7]) was -143%; in test [1] (setting [8]), 16%; in test [1] (at 50.0 µM), 78.3% (active); in test [2] (setting [7]), -45%; in test [2] (setting [8]), 48%; in test [2] (at 50.0 µM) it was 57.8%. For the same compound, the growth inhibition in test [3] (setting [7]) is -61%; in test [3] (setting [8]) it was 60%; in test [3] (at 50.0 µM), 79.6% (active); in test [4] (setting [7]), -41%; in test [4] (setting [8]), 47%; in test [4] (at 50.0 µM), 51.5%. The growth inhibition in test [5] (setting [7]) was -57%; in test [5] (setting [8]), 39%; in test [5] (at 50.0 µM) it was 78.2% (active); in test [6] (setting [7]) it was -114%; in test [6] (setting [8]), 45%; in test [6] (at 50.0 µM) it was 83.2% (active).
As to `CN1C(=O)C23CC4=CC=CC(O)C4N2C(=O)C1(CO)SS3` (stereo not given), the growth inhibition in test [1] (setting [7]) was 99% (active); in test [1] (setting [8]), 99% (active); in test [1] (at 50.0 µM), 92.8% (active); in test [2] (setting [7]), 99% (active); in test [2] (setting [8]), 100% (active); in test [2] (at 50.0 µM), 95% (active). The growth inhibition in test [3] (setting [7]) is 99% (active); in test [3] (setting [8]), 100% (active); in test [3] (at 50.0 µM), 93.2% (active); in test [4] (setting [7]), 99% (active); in test [4] (setting [8]) it was 99% (active); in test [4] (at 50.0 µM) it was 92.5% (active). In addition, the growth inhibition in test [5] (setting [7]) was 99% (active); in test [5] (setting [8]), 99% (active); in test [5] (at 50.0 µM), 93.5% (active); in test [6] (setting [7]), 99% (active); in test [6] (setting [8]) it was 99% (active); in test [6] (at 50.0 µM) it was 93.5% (active).
Consider `c1ccc(N=c2snc(-c3ccccc3)s2)cc1`, for which the growth inhibition in test [1] (setting [7]) was 2%; in test [1] (setting [8]), 2%; in test [1] (at 50.0 µM) it was 91.1% (active); in test [2] (setting [7]), -3%; in test [2] (setting [8]) it was -2%; in test [2] (at 50.0 µM), 46.8%. Moreover, the growth inhibition in test [3] (setting [7]) was 4%; in test [3] (setting [8]) it was 3%; in test [3] (at 50.0 µM), 73.5% (active); in test [4] (setting [7]), 3%; in test [4] (setting [8]) it was -2%; in test [4] (at 50.0 µM) it was 6.4%. The growth inhibition in test [5] (setting [7]) was -4%; in test [5] (setting [8]), 2%; in test [5] (at 50.0 µM), 82.5% (active); in test [6] (setting [7]) it was 5%; in test [6] (setting [8]), 6%; in test [6] (at 50.0 µM), 80.2% (active).
Regarding `CC(=O)OCC1(N2CCCC2)CCCCC1`, the growth inhibition in test [1] (setting [7]) was -3%; in test [1] (setting [8]), 2%; in test [1] (at 50.0 µM), 5.05%; in test [2] (setting [7]), 2%; in test [2] (setting [8]), -3%; in test [2] (at 50.0 µM) it was 5.35%. Besides, the growth inhibition is -3% in test [3] (setting [7]); 16% in test [3] (setting [8]); 43.4% in test [3] (at 50.0 µM); -5% in test [4] (setting [7]); -17% in test [4] (setting [8]); 0.45% in test [4] (at 50.0 µM). For the same compound, the growth inhibition in test [5] (setting [7]) is -10%; in test [5] (setting [8]), -10%; in test [5] (at 50.0 µM), 23.6%; in test [6] (setting [7]) it was -16%; in test [6] (setting [8]), -6%; in test [6] (at 50.0 µM) it was -16.6%.
On to `COc1ccc([As]=[As]c2ccc(OC)c(I)c2)cc1I` (stereo not given), for which the growth inhibition is 98% (active) in test [1] (setting [7]); 99% (active) in test [1] (setting [8]); 99.7% (active) in test [1] (at 50.0 µM); 100% (active) in test [2] (setting [7]); 100% (active) in test [2] (setting [8]); 99.8% (active) in test [2] (at 50.0 µM). Besides, the growth inhibition in test [3] (setting [7]) was 99% (active); in test [3] (setting [8]), 100% (active); in test [3] (at 50.0 µM), 99.8% (active); in test [4] (setting [7]), 98% (active); in test [4] (setting [8]), 98% (active); in test [4] (at 50.0 µM) it was 99.8% (active). In addition, the growth inhibition was 99% (active) in test [5] (setting [7]); 99% (active) in test [5] (setting [8]); 99.6% (active) in test [5] (at 50.0 µM); 99% (active) in test [6] (setting [7]); 99% (active) in test [6] (setting [8]); 99.7% (active) in test [6] (at 50.0 µM).
As for `CC(C)c1ccc(C(C)C)c(C(=O)CN2CCOCC2)c1`, the growth inhibition in test [1] (setting [7]) is 4%; in test [1] (setting [8]) it was 13%; in test [1] (at 50.0 µM), 41.1%; in test [2] (setting [7]), 8%; in test [2] (setting [8]), 34%; in test [2] (at 50.0 µM) it was 34.8%. Moreover, the growth inhibition in test [3] (setting [7]) was 3%; in test [3] (setting [8]), 19%; in test [3] (at 50.0 µM), 42.6%; in test [4] (setting [7]), -1%; in test [4] (setting [8]), 2%; in test [4] (at 50.0 µM), -3.3%. Moreover, the growth inhibition in test [5] (setting [7]) was 3%; in test [5] (setting [8]), 17%; in test [5] (at 50.0 µM), 97.8% (active); in test [6] (setting [7]), 5%; in test [6] (setting [8]), 20%; in test [6] (at 50.0 µM) it was 35.4%.
For `CCC[CH2][Pb]([CH2]CCC)([CH2]CCC)[n]1ccnc1`, the growth inhibition in test [1] (setting [7]) was 99% (active); in test [1] (setting [8]) it was 99% (active); in test [1] (at 50.0 µM) it was 90.2% (active); in test [2] (setting [7]), 99% (active); in test [2] (setting [8]) it was 99% (active); in test [2] (at 50.0 µM), 92.7% (active). The growth inhibition in test [3] (setting [7]) was 98% (active); in test [3] (setting [8]), 98% (active); in test [3] (at 50.0 µM), 93.7% (active); in test [4] (setting [7]), 97% (active); in test [4] (setting [8]), 99% (active); in test [4] (at 50.0 µM) it was 91.6% (active). Moreover, the growth inhibition is 99% (active) in test [5] (setting [7]); 93% (active) in test [5] (setting [8]); 92.2% (active) in test [5] (at 50.0 µM); 99% (active) in test [6] (setting [7]); 99% (active) in test [6] (setting [8]); 91% (active) in test [6] (at 50.0 µM).
`CC(=O)[O-].O=[N+]([O-])c1ccc([O-])c(C=NCCN=Cc2cc([N+](=O)[O-])ccc2[O-])c1.[Mn+3]`: the growth inhibition was 15% in test [1] (setting [7]); 96% (active) in test [1] (setting [8]); 91.8% (active) in test [1] (at 50.0 µM); -2% in test [2] (setting [7]); 98% (active) in test [2] (setting [8]); 79.2% (active) in test [2] (at 50.0 µM). The growth inhibition in test [3] (setting [7]) was 10%; in test [3] (setting [8]), 93% (active); in test [3] (at 50.0 µM) it was 91.6% (active); in test [4] (setting [7]), 19%; in test [4] (setting [8]) it was 95% (active); in test [4] (at 50.0 µM), 48.2%. Besides, the growth inhibition was 1% in test [5] (setting [7]); 94% (active) in test [5] (setting [8]); 88.5% (active) in test [5] (at 50.0 µM); 12% in test [6] (setting [7]); 97% (active) in test [6] (setting [8]); 93.3% (active) in test [6] (at 50.0 µM).

For the origin of these results see PubChem BioAssay (NCI).
